# Screening data as filed in PubChem BioAssay.
# Compounds with a hit are over-represented: about 19% of the library has one in this group of screens.
# HT1080-NT tox: kills 2HG-producing HT-1080-NT fibrosarcoma cells; AID 686970; HT-1080-NT fibrosarcoma viability, CellTiter-Glo ATP luminescence, 48 h; Potency, µM (highest dose often 46.1 µM), most hits filed as cytotoxic; 360,000 compounds, 1.6% hits;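 further: NT is the 2HG producing partner of a matched IDH1 knockdown line; nearly all actives have a fitted effect of over 55% in size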
#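 Viability by CellTiter-Glo luminescence after 48 h compound exposure at 37C of HT-1080-NT cells (750/well, RPMI, 5% FBS). % activity scaled between DMSO wells and medium-only wells, then curve-fitted and categorized by curve class.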
# TDP1 cell noCPT: qHTS for Inhibitors of human tyrosyl-DNA phosphodiesterase 1 (TDP1): qHTS in cells in absence of CPT. Potency, µM (highest dose often 46.2 µM), most hits filed as inhibitors. AID 686978, 2013. DT40 Tdp1-/- hTDP1 cells, no CPT, ATP luminescence, 48 h. 420,000 compounds, 15% hits; further: nearly all actives have a fitted effect of over 55% in size
#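 Chicken DT40 Tdp1-/- cells complemented with human TDP1, screened without camptothecin (DMSO vehicle only), 400 cells/well. Compounds pin-transferred, cells incubated at 37 °C for at least 48 hr. Growth read as ATP-dependent luminescence (CellTiter-Glo, 30 min at RT).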
# HT1080 IDH1KD tx: kills HT-1080 cells with IDH1 knockdown | HT-1080 IDH1 knockdown viability, ATP luminescence, 48 h | Potency, µM (top dose mostly 46.1 µM), actives largely listed as cytotoxic | 360,000 compounds, 2% hits
#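 Cytotoxicity counter-line: IDH1KD HT-1080, 48 h, CellTiter-Glo. Curves classed by r2, magnitude and activity.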
# IL1B secr inh: inflammasome signaling inhibition, IL-1 beta readout; THP-1 LPS/ATP IL-1B secretion, AlphaLISA, 16 h; hits give low values; activity change, % at 57.5 µM; 360,000 compounds, 4.7% hits; AID 743279; in the data active means activity change below about -50%; inconclusive means mostly about -30% to -49%
#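 THP-1 cells pretreated 1 hr with compounds (up to 57.5 uM final), then stimulated with LPS (250 ng/mL final) plus ATP (1.25 mM final); secreted IL-1B measured by AlphaLISA after 16 hr, decreased signal indicating inhibition.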
# DT40 TDP1 CPT: growth inhibition of DT40 Tdp1-/-;hTDP1 cells with camptothecin (screen for TDP1 inhibitors) | AID 686979 | chicken DT40 Tdp1-/-;hTDP1 cells + 20 nM CPT, ATP luminescence, 48 h | 420,000 compounds, 12% hits | Potency, µM (top dose mostly 46.2 µM), most hits filed as inhibitors; further: nearly all actives have a fitted effect of over 55% in size
#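 Cell growth measured by CellTiter-Glo luminescence after a minimum 48 h, 37 C compound exposure with 20 nM CPT in Tdp1-knockout DT40 cells stably expressing hTDP1, seeded 400/well; qHTS titration format.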
# Numbers stand for hits; – = inactive; ? = inconclusive; · = no result shown; [ ] = another dose, or the depositor's remark. Unless noted, the call rests on the fitted dose curve; in most records, active means well fitted curve in the direction sought with a large enough effect; inconclusive means small, poorly fitted or top-dose-only effect, or another doubt; inactive means no such curve, though single readings can be large; an effect the other way counts as inactive or inconclusive.
SMILES,HT1080-NT tox,TDP1 cell noCPT,HT1080 IDH1KD tx,IL1B secr inh,DT40 TDP1 CPT
CCOC(=O)C1=C[C@@H](C(C)(C)C)N(S(=O)(=O)c2ccc(C)cc2)[C@H]1c1ccccc1,?,?,?,–,?
CCCC(=O)Nc1nc(-c2ccc3c(c2)CCN3S(C)(=O)=O)cs1,–,23.1µM,–,?,?
Cc1ccc(Cl)cc1N1CCN(C(=O)CCC(=O)Nc2ccc3nc(N4CCC(C)CC4)cc(C)c3c2)CC1,·,13µM,·,·,23µM
CCCCN(Cc1ccccc1)S(=O)(=O)c1cc(Br)cc2c1N(C(C)=O)C(C)C2 (configuration not stated),?,13µM,?,–,16.4µM
Cc1c(C(=O)N(C)C2CCCCC2)sc2ncnc(N3CCN(c4ccccc4F)CC3)c12,–,18µM,–,–,18µM
Nc1c(C(=O)N/N=C/c2ccc(OCc3ccccc3)cc2)cnn1-c1ccccc1,–,12µM,–,–,16µM
Cc1cc(C)c(NC(=O)C2CCN(c3cnccn3)CC2)c(C)c1,–,–,–,–,–
C/C(=N/NC(=O)CNC(=O)c1ccc2c(c1)OCO2)c1ccc2c(c1)CCCC2,–,–,?,-50,–
CN(C)C(=S)NCc1ccccc1,–,10µM,–,–,23µM
CCc1ccc(N(C(=O)c2snc(C(N)=O)c2N)C(C(=O)NCC2CCCO2)c2ccco2)cc1 (configuration not stated),–,18.4µM,–,–,23.1µM
CC1=C(C(=O)N(C(C)C)C(C)C)CC(CC(=O)NCCCN(C)C)C(=O)N1Cc1ccccc1 (configuration not stated),–,–,–,–,–
CCOC(=O)C(C)(C)C(=O)C(C)(C)C(O)c1ccccn1 (configuration not stated),–,–,–,–,–
Cc1nc(C)c(C(=O)N(c2ccc(F)cc2)C(C(=O)NCC2CCCO2)c2ccccc2)s1 (configuration not stated),–,?,–,–,–
COc1ccccc1C(=O)Nc1ccccc1OCc1cc(=O)n2cc(C)sc2n1,·,?,·,·,–
CC(=O)c1cc(-c2ccc(F)cc2)n(CCC(=O)Nc2cccnc2)c1C,–,–,–,–,–
CCN(CC)CCn1c(NCc2nc3ccccc3n2Cc2ccccc2)nc2ccccc21,?,?,11.2µM,-58.6,?
Cc1nc(C)c(-c2csc(Nc3ccc(Cl)cn3)n2)s1,–,?,–,–,18µM
COC/C=C/C1=CC2=CC(=O)C(C)(OC(=O)c3cnc4ccccc4n3)C(=O)C2=CN1CC1CC1 (configuration not stated),–,?,–,–,–
Cc1cccc(NS(=O)(=O)c2ccc3c(c2)CCN3C(=O)C2CC2)c1C,·,23µM,·,·,21µM
Cn1cccc1C(=O)N1CCC2(CC1)CCN(C(c1ccccc1)c1ccccc1)CC2,·,14.6µM,·,·,?
COCCOC(=O)C1=C(C)OC(N)=C(C#N)C1c1cc2cccc(C)c2nc1Cl (configuration not stated),–,?,?,–,?
C=CCCC(=O)NC1CC(C)(C)Cc2c1cnn2-c1ccc(OC)cc1 (configuration not stated),–,?,–,–,?
NS(=O)(=O)c1ccc(CCNC(=O)CN2CCN(c3cccc(Cl)c3)CC2)cc1,–,16.4µM,–,–,18.4µM
COc1ccc(-c2cc(C(=O)N3CCN(c4ncccn4)CC3)c3ccccc3n2)cc1OC,–,?,–,?,?
CCOC(=O)Cc1csc(NC(=O)c2cnc3sc(C)cn3c2=O)n1,–,21µM,–,–,?
SMILES,HT1080-NT tox,TDP1 cell noCPT,HT1080 IDH1KD tx,IL1B secr inh,DT40 TDP1 CPT
Cc1ccc(CNC(=O)CSc2ncc(C(=O)Nc3ccccc3)c(=O)n2C)cc1,–,15µM,–,–,12µM
Cc1cc(OCC(=O)N2CCC(C(=O)O)CC2)c2c(C)c(C)c(=O)oc2c1,–,–,–,–,–
COc1cccc(-c2cc(C(=O)Nc3ccc(N(C)C(C)=O)cc3)c3cc(Br)ccc3n2)c1,–,1.8µM,–,–,1.8µM
O=C1C(Cc2ccccc2)Nc2ncnc(N3CCN(c4ccccc4)CC3)c2N1Cc1ccc(Br)cc1 (configuration not stated),–,?,–,?,?
COc1cccc(C(=O)Nc2ccc(NC(=O)c3ccc(C(C)(C)C)cc3)cc2)c1,·,10µM,·,·,16µM
CCN(CC)c1ccc(CNc2nc3ccccc3n2C)cc1,–,–,–,–,–
O=C(C1CC1)N1CCc2cc(Br)cc(S(=O)(=O)Nc3ccc(F)c(F)c3)c21,·,23µM,·,·,23µM
c1ccc(-c2noc(CSc3nnnn3-c3ccccc3)n2)cc1,–,?,–,–,–
COC(=O)Cc1c(C(=O)OC)nnn1-c1cccc(C(F)(F)F)c1,–,–,–,–,–
O=C(N/N=C/c1cc(Br)cc([N+](=O)[O-])c1O)c1ccc(NC(=O)c2ccc(F)cc2)cc1,–,15µM,–,–,23µM
COc1cc(NS(=O)(=O)c2cc3c(cc2C)N(C)CCO3)cc(OC)c1OC,·,15µM,·,·,21µM
CC(C)(O)C#Cc1ccc(C(=O)N2CCC(C(N)=O)(N3CCCCC3)CC2)o1,–,–,–,–,–
CC(C)Cc1cc(C(=O)NCc2ccc(Cl)cc2)no1,·,–,·,·,–
CCc1ccccc1Oc1nc(NC(C)C)nc2ccsc12,–,?,–,–,?
O=C(NNC(=O)c1ccccc1Cl)c1ccc(-n2cncn2)c([N+](=O)[O-])c1,–,–,–,–,–
COc1cccc(CNC(=O)c2ccccc2NC(=O)C2=C(C)OCCS2)c1OC,–,11.6µM,–,–,18.4µM
Cc1cc(C2(c3ccc(O)c(C)c3)OC(=O)c3ccccc32)ccc1O,–,?,–,–,–
O=C(CNC(=O)c1ccccc1Br)N/N=C/c1cc(Br)ccc1O,?,5.8µM,?,–,8.2µM
COc1ccc(Nc2c(-c3ccc(Cl)cc3)nc3cnccn23)cc1OC,·,?,·,·,–
Cc1ccc(-c2nc3ccccc3[nH]2)cc1NC(=O)c1ccc2c(c1)OCO2,–,?,–,–,?
Cn1ccc(C(=O)NCC2CCC3(CCN(Cc4ccc(F)cc4F)CC3)O2)n1 (configuration not stated),·,–,·,·,–
Cc1ccc(CCNC(=O)C2CCCN(c3nnc(C)c4c(C)n(-c5ccccc5)nc34)C2)cc1 (configuration not stated),·,?,·,·,23µM
CCOC(=O)c1c(NC(=O)COc2cccc3c2CCN(CC)C3=O)sc2c1CCC2,–,8.2µM,–,–,?
Nn1c(COc2ccccc2F)nnc1SCC(=O)NC1CC1,–,–,–,–,–
CC(C)(C)Nc1nc(Oc2ccc(=O)n(-c3ccccc3)n2)nc(N2CCOCC2)n1,–,20.6µM,–,–,?
CCOc1ccc2nc(NCCNC(=O)Nc3ccccc3)c(C#N)cc2c1,?,?,?,–,–
